The results in this text go back to PubChem BioAssay (NCI).

Compounds without any hit were thinned out: in the full panel of roughly 83,000, 20% have a hit.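 Cell lines were cultured in 96-well plates, exposed to a single compound concentration, and assessed for percent growth 48 hours later.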 The source made the active and inactive calls. How the source made its calls: active means growth percent below 10; inactive means the rest.

The test system of this assay is HL-60(TB) leukemia. Kind of assay: NCI-60 one-dose screen, 48 h (100 = growth as untreated, 0 = no growth, -100 = all killed). The conditions noted are these: 10 µM unless noted.
As for `O=C1/C=C/[C@@H](O)[C@@H]2C[C@@H](O)C[C@H]2/C=C/CCC[C@H](CCOCc2ccccc2)O1`, the growth is 0.107% (active).
The result for `CC(=O)C1C(=O)C(=O)N(c2cccc([N+](=O)[O-])c2)C1=O` (stereo not given) reads 103% (inactive).
In the case of `N#CCCCCCn1c2ccccc2c2c3c(c4c5ccccc5n(CCCCCC#N)c4c21)C(=O)N(O)C3=O`, the growth is 64.3% (inactive).
The result for `COc1ccc(/C=N/C2=NNC(C)(c3ccccc3O)N2C(Cc2c[nH]c3ccccc23)C(=O)O)cc1` (stereo not given) reads -21.9% (active).
As for `CN(C)c1ccc(-c2cc(-c3ccc(Nc4nc(Nc5ccccc5)nc(Nc5ccc(Cl)cc5)n4)cc3)nc(N)n2)cc1`, the growth is 56.3% (inactive).
Consider `CC(C)(C)OC(=O)NC(CSCc1ccccc1)C(=O)ON1C(=O)CCC1=O` (stereo not given), for which the growth was 70.9% (inactive).
Turning to `O=C(NCCCNc1cc(-c2cn(-c3ccccc3)nc2-c2cccc(O)c2)ccn1)c1ccccc1`, the growth is 8.91% (active).
On to `CC(CN)[C@@H]1CC[C@]2(CO)CC[C@]3(C)[C@H](CC[C@@H]4[C@@]5(C)CCC(NCCO)C(C)(C)[C@@H]5CC[C@]43C)[C@@H]12` (stereo not given in full), for which the growth was 60% (inactive).
As for `Cc1cc(C#Cc2ccccc2)ccc1-n1c(/C=C/c2ccc(F)cc2)nc2ccccc2c1=O`, the figure is 34.3% (inactive); as for `CC(C)C1CCC(C)C(C2(C#N)C(N)=NC(N)=C2C#N)C1=O` (stereo not given), 96.7% (inactive); as for `Cc1ccc(S(=O)(=O)Nc2ccccc2)cc1N`, 96% (inactive).
In the case of `CN(C)/N=C/c1ccccc1O`, the growth is 97.1% (inactive).
On to `Cc1cc(C)c2nc(C)c(C)[n+]([O-])c2c1`, for which the growth is 85.7% (inactive).
The result for `Cl.[Pt].[c-]1ccccc1-c1ccccn1.c1ccc(P(c2ccccc2)C([PH+](c2ccccc2)c2ccccc2)[PH+](c2ccccc2)c2ccccc2)cc1` reads 7.19% (active).
Take `CC(=O)Nc1nc(C)c(C(=O)N/N=C/N2CCCCC2)s1`: the growth was 131% (inactive).
`COC(=O)c1c2c(c(C)[n+]([O-])c1C)C(=O)C(NCc1cccc(Cl)c1)=CC2=O`: the growth is -56.1% (active).
The result for `COc1ccc(C(=O)OC2C(OC3C(O)COC(O[C@H]4C[C@H]5[C@@H]6CC=C7C[C@@H](O)CC[C@]7(C)[C@H]6CC[C@]5(C)[C@H]4[C@H](C)C(=O)CCC(C)C)C3OC(C)=O)OCC(O)C2O)cc1` (stereo not given in full) reads -40.7% (active); that for `CCCC/C(CC)=N\NS(=O)(=O)c1ccc([N+](=O)[O-])cc1`, 92.2% (inactive).
The result for `O=C1C=C[C@H](O)[C@@]2(CO)O[C@@H]12` reads -24.4% (active).
The result for `COc1ccc(-c2nc3ccccc3n3cccc23)cc1` reads 104% (inactive); that for `COc1cc(Cl)cc(-c2nn(-c3cccc(NC(=O)c4ccc(Cl)c(Cl)c4)c3)cc2-c2ccncc2)c1`, 94.1% (inactive).
Take `COc1ccc(C(=O)/C=C/c2ccc(/C=C/c3cc(OC)c(OC)c(OC)c3)cc2)cc1`: the growth was 21.5% (inactive).
As for `Cc1ccc(NC(=O)c2sc3nc(C)c(Br)c(C)c3c2N)cc1`, the figure is 95.2% (inactive); as for `CCOC(=O)C1=C(C)NC(=O)NC1c1c(Cl)n(CCCl)c2ccccc12` (stereo not given), 117% (inactive); as for `O=C(/C=C/c1ccco1)c1ccccc1O`, 92.5% (inactive).
As for `COc1ccc(/C=C2\N=C(c3cccnc3)N(c3ccccc3)NC2=O)cc1`, the figure is 95% (inactive).
The result for `CC/C(=C(/c1ccc(Cl)cc1)c1ccc(OCCN2CCCC2)cc1)c1ccccc1` reads 17.4% (inactive); that for `C[n+]1c(/C=C\C=C\N2CCCCC2)sc2ccccc21`, -37.3% (active).
Consider `COc1cc(-c2nn(-c3cccc(NC(=O)CCN4CCN(C)CC4)c3)cc2-c2ccncc2)ccc1Cl`, for which the growth was -24.5% (active).
The result for `COc1ccc2sc3c(NCCCN)nc4ccccc4c3c(=O)c2c1` reads 2.17% (active).
For `CCc1oc2ccccc2c1C(=O)c1cc(I)c(O)c(I)c1`, the growth was 10.1% (inactive).
As for `Cc1c(C(=O)O)nnn1-c1nccs1`, the figure is 95.5% (inactive); as for `O=c1nc2oc3ccc4ccccc4c3cc-2s1`, -29.2% (active).
Take `COc1ccc(Cl)cc1Nc1nc(C(F)(F)F)ccc1C(=O)N/N=C/c1ccc([N+](=O)[O-])cc1`: the growth was -10.8% (active).
For `C#CCOc1ccc2ncnc(NCc3cccc(NC(=O)CCl)c3)c2c1`, the growth was 19.5% [8.25 µM] (inactive).
The result for `CC(=O)OC1CCC2(C)C(=CC3C4CCC(=O)C4(C)CCC32)C1` (stereo not given) reads 91% (inactive); that for `CC[C@H](Nc1ncnc2nc[nH]c12)c1nc2cccc(CC(=O)c3ccc(C(=O)NO)cc3)c2c(=O)n1-c1ccccc1`, 75.5% (inactive).
Turning to `O=C(O)C(/C=C/c1ccco1)=N\Nc1nc(-c2ccc(Cl)cc2)cs1`, the growth was 52.2% (inactive).
The result for `O=C1OCC2=C1C(c1cccc(F)c1)c1cc3c(cc1N2CCO)OCO3` (stereo not given) reads -28.9% (active); that for `CCOC(=O)c1c(C)c2c(n1Cc1ccccc1)CSCC2=O`, 13.3% [100 µM] (inactive).
